Sfp inh – Sfp phosphopantetheinyl transferase inhibition. Q9F4F7. Biochemical Sfp PPTase activity, qHTS. Potency, µM, for inactives: largest response in the series, negative = inhibition, usual class: inhibitors. 3.5% of 310,000 active. AID 1490;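 further: the enzyme is Sfp with the accession as filed and its product quenches rhodamine fluorescence; 0% = enzyme reaction without inhibitor and -100% = no enzyme wells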
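Compounds were incubated with enzyme (final 15 nM) for 15 min at room temperature before substrate addition started the reaction. Fluorescence at 525 nm excitation, 598 nm emission was recorded immediately and after 30 minutes.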
L3MBTL1 block – inhibitors of human L3MBTL1 | Q9Y468 | AlphaScreen L3MBTL1–H3K9me1 peptide binding | Potency, µM (titrated, usually from 57.1 µM), inactives show at the top dose activity, negative = inhibition, actives largely listed as inhibitors | 0.66% of 230,000 active; further: on the % scale 0 is the no-effect control and ±100 the full control effect; nearly all actives have a fitted effect of over 60% in size
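Displacement of a biotinylated histone H3(1-15) peptide monomethylated at Lys9 (75 nM) from L3MBTL1 (50 nM) was measured by AlphaScreen after a 30 min room-temperature compound incubation; cefsulodin titration served as intraplate control.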
HP1b binding inh – HP1-beta chromodomain-methylated histone interaction inhibition; P83916; AlphaScreen HP1-beta / biotin-H3K9me3 peptide binding; Potency, µM (top dose mostly 114 µM), for the others: at the highest dose activity change, negative = inhibition, hits mostly inhibitors; 0.56% of 390,000 active; AID 540317; further: nearly all actives have a fitted effect of over 70% in size
Target sequence (P83916 whole entry, looked up): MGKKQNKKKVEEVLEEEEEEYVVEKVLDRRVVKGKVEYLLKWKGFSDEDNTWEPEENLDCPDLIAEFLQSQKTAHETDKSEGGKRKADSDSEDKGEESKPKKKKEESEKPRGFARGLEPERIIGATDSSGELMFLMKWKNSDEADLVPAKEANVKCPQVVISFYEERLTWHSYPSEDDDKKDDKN
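AlphaScreen: HP1-beta (50 nM) preformed 30 min with biotin-H3(1-18)K9me3 peptide (50 nM) in PBS pH 7.4, 0.01% Tween-20. Compound added for 30 min at RT, then streptavidin donor/nickel chelate acceptor beads (10 ug/mL) for 30 min.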
JMJD2A Tudor – blocks the human JMJD2A Tudor domain; 4.4% of 390,000 active; Potency, µM (series often up to 114 µM), inactives show at the highest dose activity change, negative = inhibition, usual class: inhibitors; O75164; AlphaScreen JMJD2A-Tudor / H3K4me3 peptide binding; further: on the % scale 0 is the no-effect control and ±100 the full control effect; nearly all actives have a fitted effect of over 50% in size
G9a block – inhibitors of human histone lysine methyltransferase G9a | Potency, µM (doses to about 102 µM), for inactives: top-dose activity, negative = inhibition, hits mostly inhibitors | 8.8% of 350,000 active | G9a H3K9 monomethylation, AlphaScreen, 2 h | Q96KQ7; further: on the % scale 0 is the no-effect control and ±100 the full control effect; nearly all actives have a fitted effect of over 75% in size
Target sequence (Q96KQ7 913-1193 limits assumed): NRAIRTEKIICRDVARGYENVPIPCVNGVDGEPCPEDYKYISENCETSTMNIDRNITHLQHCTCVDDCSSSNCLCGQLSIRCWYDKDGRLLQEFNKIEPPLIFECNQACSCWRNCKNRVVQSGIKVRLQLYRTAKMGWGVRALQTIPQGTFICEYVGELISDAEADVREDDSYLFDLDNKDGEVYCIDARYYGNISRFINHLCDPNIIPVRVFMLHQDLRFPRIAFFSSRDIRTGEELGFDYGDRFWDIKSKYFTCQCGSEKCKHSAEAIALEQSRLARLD
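AlphaScreen read-out: biotin-H3K9 peptide (500 nM) methylation by 20 nM enzyme with 20 uM SAM, 2 h at room temperature after 15 min compound preincubation; anti-monomethyl H3K9 antibody plus donor/acceptor beads, 10 min dark.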
BAZ2B block – blocks human BAZ2B | Q9UIF8 | Potency, µM (series often up to 114 µM), for inactives: at the highest dose activity change, negative = inhibition, actives largely listed as inhibitors | AlphaScreen BAZ2B-H3K14Ac peptide displacement | 4.4% of 360,000 active; further: on the % scale 0 is the no-effect control and ±100 the full control effect; nearly all actives have a fitted effect of over 60% in size
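BAZ2B (50 nM) with biotin-H3(5-23)K14Ac peptide (50 nM) in PBS pH 7.4, 0.01% Tween-20, preformed 30 min, then compound 30 min at room temperature; top concentration 110uM. AlphaScreen streptavidin donor/nickel chelate acceptor beads (10 ug/mL final), 20 min dark, signal read.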
* marks the source's active call; other numbers are inactive results; u = inconclusive; x = no result given; [ ] = remark or other dose. Most compounds without a hit are left out; they make up all but 12% or so of the library. The call rests on the fitted dose curve; in most records, active means well fitted curve in the direction sought with a large enough effect; inconclusive means small, poorly fitted or top-dose-only effect, or another doubt; inactive means no such curve, though single readings can be large; an effect the other way counts as inactive or inconclusive. Potency means the concentration at half of the fitted maximal effect.

SMILES | Sfp inh | L3MBTL1 block | HP1b binding inh | JMJD2A Tudor | G9a block | BAZ2B block
COc1cccc(CCc2ccccc2OCC(CN(C)C)OC(=O)CCC(=O)O)c1 (stereo not drawn) | 24% | x | x | x | -2%[12.7 µM] | x
Nc1ccc2nc(SCC(=O)c3ccccc3)sc2c1 | 0% | x | 10% | -27% | 45µM* | u
CN(Cc1ccc(OCC(O)CN2CCCCC2)cc1)Cc1ccnc2ccccc12 (stereo not drawn) | -5% | -21% | -1% | -31% | 50µM* | -27%
O=C(CCN1CCOCC1)c1ccc(Br)cc1 | -29% | 4% | -8% | -11% | x | -14%
Fc1ccc(Br)cc1C1C=C(c2ccc(Br)cc2)Nc2nnnn21 (stereo not drawn) | x | x | 72% | 4% | 11µM* | 4%
O=C1SCCC1NS(=O)(=O)c1ccccc1[N+](=O)[O-] (stereo not drawn) | -1% | 7% | 12% | -14% | 45µM* | -16%
CN1CCN(CC(=O)O)CC1 | -18% | x | 2% | u | 35µM* | u
COc1ccc(-c2nc(CCNC(=O)c3ccccc3)cs2)cc1OC | x | x | 28%[57 µM] | -1% | 5%[59 µM] | -1%
CCCn1nnnc1NC(=O)c1cc(Cl)ccc1Cl | -6% | 4% | 12% | 40µM* | 8.9µM* | 56µM*
C[N+](C)(C)CCOP(=O)([O-])OP(=O)(O)OCC1OC(n2ccc(N)nc2=O)C(O)C1O (stereo not drawn) | 11% | x | x | x | -45%[2.33 µM] | x
COc1cc(C(=O)NCCCNC(=O)c2cc(OC)c(OC)c(OC)c2)cc(OC)c1OC | x | x | 40% | -11% | x | x
CCC(=O)N1CCN=C1SCc1cccc(C(F)(F)F)c1 | 13% | x | 37% | 5% | x | 4%
CCOc1ccc(S(=O)(=O)Nc2ccc3c(c2)OCO3)c2cccnc12 | 56µM* | u | 1% | u | u | u
CCn1c(C)nc2cc(C(=O)NNC(=O)CCC3CCCCC3)ccc21 | -16% | 26% | 53% | 8% | 4%[59 µM] | 25%
Cc1cc(OCC(=O)N(Cc2ccc(N(C)C)cc2)CC2CCCO2)ccc1Cl (stereo not drawn) | x | x | u | 35µM* | 13µM* | 28µM*
Cc1ccccc1/C=N\NC(=O)c1csnn1 | 14µM* | -5% | 31% | -32% | u | -4%
Cc1ccsc1/C=N/n1c(-c2ccncc2)n[nH]c1=S | -4% | 0% | -17% | 3.2µM* | 1.1µM* | -35%
CCOCCn1c(N2CCN(c3ccccc3)CC2)nc2c1c(=O)n(C)c(=O)n2C | 17% | 6%[11.4 µM] | 19% | -8% | -6%[12.7 µM] | -1%
COc1ccc(Br)c2c1-c1nc(NC(=O)c3ccc(F)cc3)sc1C2 | x | x | 34% | -26% | -22%[59 µM] | 71µM*
Cn1c(=O)[nH]c(=O)c2c1nc(SCC(O)CO)n2CCCc1ccccc1 (stereo not drawn) | 10% | -9% | 68% | -4% | -4% | -28%
C/C(Cn1ncc(N2CCOCC2)c(Cl)c1=O)=N\O | 4% | x | 59% | 1% | -1% | 4%
CCN(C(=O)CSc1nc(-c2cccs2)nc2ccccc12)C1CCS(=O)(=O)C1 (stereo not drawn) | x | -1% | 12% | -19% | 19%[2.33 µM] | 8%
N#Cc1ccc(C(=O)Nc2nnc(-c3ccccn3)o2)cc1 | 20% | -15% | 16% | u | 50µM* | 8.9µM*
COc1ccc(-c2c3c(=O)n(C)c(=O)n(C)c3cn2Cc2cccnc2)cc1 | -3% | -7% | 47% | -9% | 10µM* | -8%
COc1ccc(/C=C2\SC(c3ccc(C)cc3)=NC2=O)cc1OC | u | 11% | 20µM* | 28µM* | 2.2µM* | -19%
CCN1/C(=C2\C(=O)N(C)C(=S)N2c2ccccc2)C=Cc2ccccc21 | 89µM* | x | u | -29% | -140%[59 µM] | 40µM*

Screens deposited in PubChem by National Center for Advancing Translational Sciences (NCATS).
